Source: PubChem BioAssay AID1159580 (chemical genetic matrix, 2015)
“And” between values parts separate entries of the source, which are not always exact repeats. Equal values may be shown once. Screen size: about 5,500 compounds; about 2,000 (36%) were called active. Inconclusive results (about 18%) are left out. Rule as the data show it: active = normalized growth mostly below about 0.91 (no sharp cut-off); inconclusive = no clear call, values can overlap the other calls; inactive = mostly above about 0.92. This is one part of the list.

Experiment: chemical genetic growth profiling, strain panel (AID 1159580);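 also: tested at 20 µM; growth read once vehicle control cultures reached saturation at 30 °C; 1 = growth at the plate median or of vehicle wells; lower values mean less growth of the strain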
Conditions: S. cerevisiae deletion strains, growth OD

Measured: normalized growth

CCC1(C)CC(=O)NC1=O (stereo not given)
inactive: locus YAL013W, strain DEP1, hits give low values 1.01 and 1.05 | locus YAL021C, strain ccr4, hits give low values 0.987 | locus YAL026C, strain drs2, hits give low values 0.986 | locus YAL030W, strain snc1, hits give low values 0.954 | locus YAL040C, strain CLN3, hits give low values 0.994 | locus YBL061C, strain skt5, hits give low values 0.993 | locus YBR009C, strain hhf1, hits give low values 0.97 | locus YBR021W, strain FUR4, hits give low values 1.01 | locus YBR023C, strain chs3, hits give low values 0.958 | locus YBR171W, strain sec66, hits give low values 0.983 | locus YBR229C, strain ROT2, hits give low values 1.01 | locus YBR231C, strain swc5, hits give low values 0.991 | locus YBR279W, strain paf1, hits give low values 0.973 | locus YCL011C, strain gbp2, hits give low values 0.992 | locus YCL016C, strain dcc1, hits give low values 0.986 | locus YCL029C, strain bik1, hits give low values 1.02 | locus YCL061C, strain MRC1 (second series), hits give low values 1.01 | locus YCL069W, strain vba3, hits give low values 0.977 | locus YCR088W, strain abp1, hits give low values 0.974 | locus YDL005C, strain med2, hits give low values 0.974 | locus YDL035C, strain GPR1, hits give low values 0.999 | locus YDL040C, strain nat1, hits give low values 0.995 | locus YDL074C, strain BRE1, hits give low values 0.977 | locus YDL101C, strain DUN1, hits give low values 1.01 | locus YDL134C, strain PPH21, hits give low values 1.02 | locus YDL185W, strain tfp1, hits give low values 1.02 | locus YDL192W, strain arf1, hits give low values 1.02 | locus YDR001C, strain nth1, hits give low values 0.964 | locus YDR069C, strain doa4, hits give low values 0.991 | locus YDR101C, strain arx1, hits give low values 1.04 | locus YDR137W, strain rgp1, hits give low values 0.979 | locus YDR150W, strain NUM1, hits give low values 1.01 | locus YDR159W, strain sac3, hits give low values 0.986 | locus YDR162C, strain NBP2, hits give low values 1.02 | locus YDR195W, strain ref2 0.953 | locus YDR297W, strain sur2, hits give low values 0.981 | locus YDR318W, strain mcm21, hits give low values 1.01 | locus YDR334W, strain swr1, hits give low values 0.952 | locus YDR335W, strain msn5, hits give low values 0.969 | locus YDR363W, strain ESC2, hits give low values 1.02 | locus YDR388W, hits give low values 1.02 | locus YDR392W, strain spt3, hits give low values 0.962 | locus YDR502C, strain sam2, hits give low values 1.01 | locus YEL003W, strain gim4, hits give low values 0.978 | locus YEL037C, strain rad23, hits give low values 0.975 | locus YEL061C, strain CIN8 (second series), hits give low values 0.982 | locus YEL061C, strain CIN8, hits give low values 1.01 | locus YER002W, strain NOP16, hits give low values 1.01 | locus YER015W, strain faa2, hits give low values 0.96 | locus YER016W, strain bim1, hits give low values 0.981 | locus YER110C, hits give low values 1.02 | locus YER111C, strain swi4, hits give low values 0.983 | locus YER155C, strain BEM2 (second series), hits give low values 0.973 | locus YER155C, strain BEM2, hits give low values 0.999 | locus YER167W, strain BCK2, hits give low values 1.01 | locus YFR010W, strain ubp6, hits give low values 0.974 | locus YGL078C, strain dbp3, hits give low values 1.01 | locus YGL086W, strain mad1, hits give low values 1.01 | locus YGL167C, strain pmr1, hits give low values 0.982 | locus YGL173C, strain kem1, hits give low values 0.98 | locus YGL227W, strain vid30, hits give low values 0.985 | locus YGL240W, strain doc1, hits give low values 0.971 | locus YGL248W, strain PDE1, hits give low values 1 | locus YGL253W, strain hxk2, hits give low values 0.981 | locus YGR078C, strain PAC10, hits give low values 1 and 0.997 | locus YGR135W, strain pre9, hits give low values 1.02 | locus YGR229C, strain SMI1, hits give low values 1.01 and 1.03 | locus YGR252W, strain gcn5, hits give low values 0.98 | locus YHR013C, strain ard1, hits give low values 0.94 | locus YHR027C, strain rpn1, hits give low values 0.978 | locus YHR030C, strain SLT2, hits give low values 1.01 and 0.972 | locus YHR079C, strain IRE1 (second series), hits give low values 1.02 | locus YHR079C, strain IRE1, hits give low values 0.978 | locus YHR094C, strain hxt1, hits give low values 1.02 | locus YHR129C, strain ARP1, hits give low values 1 | locus YHR142W, strain chs7, hits give low values 0.967 | locus YHR200W, strain rpn10, hits give low values 1.02 | locus YIL066C, strain RNR3, hits give low values 1.01 | locus YIL073C, strain SPO22, hits give low values 1.06 | locus YIL125W, strain kgd1, hits give low values 1.01 | locus YIR030C, strain dcg1, hits give low values 1.02 | locus YJL092W, strain hpr5, hits give low values 0.974 | locus YJL095W, strain BCK1 (second series), hits give low values 0.982 | locus YJL095W, strain BCK1, hits give low values 0.989 and 0.973 | locus YJL115W, strain asf1, hits give low values 0.959 | locus YJL129C, strain trk1, hits give low values 0.943 | locus YJL134W, strain LCB3, hits give low values 1.01 | locus YJL154C, strain vps35, hits give low values 0.971 | locus YJL164C, strain tpk1, hits give low values 0.974 | locus YJL166W, strain qcr8, hits give low values 0.974 | locus YJL168C, strain set2, hits give low values 1.01 | locus YJL187C, strain SWE1 (second series), hits give low values 1.01 | locus YJL187C, strain SWE1, hits give low values 0.98 | locus YJR043C, strain POL32, hits give low values 1.02 | locus YJR066W, strain TOR1, hits give low values 0.95
